Compound activity deposited in PubChem BioAssay by National Center for Advancing Translational Sciences (NCATS).
Sampled rows, rich in hits. Any-hit rate of the full collection: about 19%.
TDP1 cell noCPT: qHTS for Inhibitors of human tyrosyl-DNA phosphodiesterase 1 (TDP1): qHTS in cells in absence of CPT; Potency, µM (doses to about 46.2 µM), inactives show at the top dose activity change, negative = growth inhibition, usual class: inhibitors; hit rate 15% among 420,000; DT40 Tdp1-/- hTDP1 cells, no CPT, ATP luminescence, 48 h; also: nearly all actives have a fitted effect of over 55% in size
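Compound effects on proliferation are scored in DT40 Tdp1-/-;hTDP1 cells in the absence of CPT. ATP levels (CellTiter-Glo luminescence) are recorded after a ≥48 hr, 37 °C incubation.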
HT1080 IDH1KD tx: qHTS for induction of synthetic lethality in tumor cells producing 2HG: qHTS for the HT-1080-IDH1KD cell line; HT-1080 IDH1 knockdown viability, ATP luminescence, 48 h; AID 686971, 2013; Potency, µM (titrated, usually from 46.1 µM), without a hit: top-dose activity, negative = toxicity, actives largely listed as cytotoxic; hit rate 2% among 360,000;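 also: 0% = DMSO wells and -100% = cell-free medium wells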
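In this qHTS, HT-1080 cells depleted of IDH1 are exposed for 48 h at 37 °C to compound titrations. Toxicity is scored from CellTiter-Glo luminescence, with DMSO as full viability and medium alone as none.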
KB-V1 cytotox: qHTS assay for MDR1-selective chemotherapeutics: Primary screen using the drug-selected MDR subline cells KB-V1 | hit rate 3.4% among 400,000 | KB-V1 MDR cells viability, CellTiter-Glo, 72 h | Potency, µM (highest dose often 46.1 µM), most hits filed as cytotoxic; also: nearly all actives have a fitted effect of over 60% in size
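KB-V1 cells (P-gp-expressing MDR subline of KB-3-1) in phenol-red-free DMEM with 10% FBS were exposed to library compounds over a concentration series for 72 h at 37 degrees C. Viability read by CellTiter-Glo luminescence; concentration-effect curves fitted after normalization.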
KB-3-1 tox: qHTS assay for MDR1-selective chemotherapeutics: Primary screen using the parental adenocarcinoma cell KB-3-1 | KB-3-1 viability, CellTiter-Glo ATP luminescence, 72 h | Potency, µM (top dose mostly 46.1 µM), hits mostly cytotoxic | hit rate 1.4% among 400,000; also: nearly all actives have a fitted effect of over 60% in size
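Parental KB-3-1 viability, qHTS format: 72 h compound exposure, 37 °C; CellTiter-Glo; media-only wells and DMSO plates as controls; concentration-effect fits on corrected data.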
TDP1 cell CPT: qHTS for Inhibitors of human tyrosyl-DNA phosphodiesterase 1 (TDP1): qHTS in cells in presence of CPT. chicken DT40 Tdp1-/-;hTDP1 cells + 20 nM CPT, ATP luminescence, 48 h. Potency, µM (highest dose often 46.2 µM), for inactives: at the highest dose activity change, negative = growth inhibition, usual class: inhibitors. hit rate 12% among 420,000. AID 686979, 2013; also: nearly all actives have a fitted effect of over 55% in size
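Chicken DT40 Tdp1-/- cells stably complemented with human TDP1 were seeded at 400 cells/well in medium containing 20 nM camptothecin, exposed to pin-transferred compounds, and grown at 37 °C for at least 48 hr. Viability was read as ATP luminescence.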
HT1080NT lethal: qHTS for induction of synthetic lethality in tumor cells producing 2HG: qHTS for the HT-1080-NT fibrosarcoma cell line | HT-1080-NT fibrosarcoma viability, CellTiter-Glo ATP luminescence, 48 h | Potency, µM (titrated, usually from 46.1 µM), inactives show at the top dose activity, negative = less viability, hits mostly cytotoxic | hit rate 1.6% among 360,000 | AID 686970, 2013;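 also: NT is the 2HG producing partner of a matched IDH1 knockdown line; 0% = DMSO-treated cells and -100% = media-only wells without cells; nearly all actives have a fitted effect of over 55% in size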
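HT-1080-NT fibrosarcoma cells (2HG-overproducing), 750 cells/well in RPMI with 5% FBS, dosed after 2 h and incubated 48 h at 37C. CellTiter-Glo luminescence normalized to DMSO and no-cell wells; concentration-response curves fitted and classed.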
* hit, by the source's call; i = inactive; ? = inconclusive; . = no result given. Calls follow the shape of the dose curve; as a rule, active = well fitted curve in the direction sought with a large enough effect; inconclusive = small, poorly fitted or top-dose-only effect, or another doubt; inactive = no such curve, though single readings can be large; an effect the other way counts as inactive or inconclusive. Unless noted, % is scaled to controls: 0 for no effect and ±100 for the full control effect; potency is read from the fitted curve at half-maximal effect.

SMILES | TDP1 cell noCPT | HT1080 IDH1KD tx | KB-V1 cytotox | KB-3-1 tox | TDP1 cell CPT | HT1080NT lethal
COc1cc(OC)c(OC)cc1/C=C/c1cc[n+](C)c2ccccc12 | 2µM* | . | i | 15µM* | 4µM* | .
COc1ccc(-c2cc(C(F)(F)F)nc(NCc3ccccc3)n2)cc1 | ? | . | ? | i | 26µM* | .
O=C(CN1CCN(CC(=O)Nc2ccc3c(c2)OC2(CCCCC2)O3)CC1)Nc1cccc(F)c1 | 16µM* | -22% | 5.8µM* | i | 23µM* | -5%
COc1ccc(S(=O)(=O)N2CCCN(CC(=O)Nc3ccccc3F)CC2)cc1 | ? | -5% | 9.2µM* | i | -28% | 15%
CCc1cccc(NC(=O)C(CC(C)C)NS(=O)(=O)c2ccc3c(c2)oc(=O)n3C)c1 (configuration not stated) | ? | . | i | i | ? | .
COc1cc(CNCc2ccc(C(=O)O)cc2)ccc1OCc1ccc(F)cc1 | 7% | -5% | i | i | -14% | -1%
COc1cc(CN(C(=O)COc2ccc(Cl)cc2)c2ccccn2)cc(OC)c1OC | 8.2µM* | . | i | i | 18µM* | .
COc1cccc(C(C(=O)NCc2ccccc2)N2CCN(c3ccccc3F)CC2)c1OC (configuration not stated) | 16µM* | -10% | ? | i | 21µM* | -16%
COc1cc(-c2ccc3ncnc(NCc4ccc(C)o4)c3c2)cc(OC)c1OC | . | . | i | ? | . | .
CCN=C(NCC)SC1CC(=O)N(c2ccccc2)C1=O (configuration not stated) | -1% | -1% | i | i | -3% | 0%
COc1ccc(OCC(=O)Nc2ccc(C(=O)OCc3cc(=O)n4nc(C)sc4n3)cc2)cc1 | 21µM* | . | . | . | 13µM* | .
Cc1ccc(Cl)cc1-n1c(=O)cc(N2CCN(c3ccccc3)CC2)[nH]c1=O | ? | . | . | . | -28% | .
Cc1cccc(-c2onc3ccc(C4(C)OCCO4)cc23)c1 | 15µM* | -7% | i | i | ? | -9%
O=C(CN1C(=O)NC2(CCCC2)C1=O)Nc1ccccc1C(F)(F)F | -9% | 2% | i | i | 5% | 15%
Cc1cccc(NC(=O)CSC2=Nc3ccccc3C3=NC(CCC(=O)NCc4ccc(F)cc4)C(=O)N23)c1 (configuration not stated) | ? | . | i | i | -29% | .
CC(C)CCn1c(=O)c2ccccc2n2c(=S)[nH]nc12 | ? | -13% | ? | i | -23% | -20%
CS(=O)(=O)Nc1ccc(C2=NN(C(=O)C3CCCCC3)C(c3cccs3)C2)cc1 (configuration not stated) | 23µM* | ? | ? | i | ? | -14%
COc1cccc(CNC(=O)C2=C(C)C(=O)OC23CCCCCC3)c1 | -27% | . | i | i | -19% | .
COc1cc2nc(C3CCC3)n(NC(=O)COc3ccccc3)c(=O)c2cc1OC | -17% | 1% | ? | i | -12% | 7.1µM*
COc1cc(/C=N/NC(=O)c2cccc(C)c2)ccc1OCC(=O)Nc1ccccc1 | 18µM* | -13% | i | i | ? | -5%
CCOC(=O)c1c(NC(=O)CN2C(=O)NC(C)(c3ccc(OC(F)F)cc3)C2=O)sc(C)c1C (configuration not stated) | 16µM* | -29% | i | i | 21µM* | ?
O=C(CNC(=O)c1ccccc1)NCC(O)c1ccc([N+](=O)[O-])cc1 (configuration not stated) | -1% | 19% | i | i | -5% | 21%
